Experimental data taken from PubChem BioAssay (NCI).
About 79,000 compounds went through this panel and 15% of them were active in at least one assay; those are over-represented in the sample as a whole. A number with no mark means an inactive call. Active and inactive are the calls of the source. No stated cut-off is given here; in the data, active means growth inhibition above about 70%; inactive means the rest.

How the values were obtained:
[1] = NCI Yeast Anticancer Drug Screen. Data for the rad50 strain (AID 155);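 further: 0% = growth of vehicle-only cultures of the same strain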; conditions: S. cerevisiae rad50 strain growth inhibition; at 50.0 µM; stronger effect = higher value
In short: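 Growth of the mutant yeast was measured after compound exposure and referenced to vehicle-treated cultures.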

[2] = NCI Yeast Anticancer Drug Screen. Data for the mec2-1 strain (AID 157); conditions: S. cerevisiae mec2-1 strain, at 50.0 µM, stronger effect = higher value
In short: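 Yeast mec2-1 mutant treated with compound. Readout: growth inhibition vs vehicle controls.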

[3] = NCI Yeast Anticancer Drug Screen. Data for the sgs1 mgt1 strain (AID 161);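 further: 0% = growth of cultures given vehicle only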; conditions: S. cerevisiae sgs1 mgt1 strain, at 50.0 µM, stronger effect = higher value
In short: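 Test agents were incubated with a DNA-repair-mutant yeast strain. Growth was then read and compared against vehicle-treated controls.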

[4] = NCI Yeast Anticancer Drug Screen. Data for the cln2 rad14 strain (AID 165);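 further: 0% = growth equal to vehicle treated cultures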; conditions: S. cerevisiae cln2 rad14 strain, at 50.0 µM, stronger effect = higher value
In short: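 cln2 rad14 yeast strain; compound exposure; growth inhibition read vs vehicle controls.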

[5] = NCI Yeast Anticancer Drug Screen. Data for the bub3 strain (AID 167); conditions: S. cerevisiae bub3 mutant strain, at 50.0 µM, stronger effect = higher value
In short: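 Whole-cell yeast assay. The mutant strain was incubated with compounds, and growth inhibition was determined by comparison with vehicle-treated cells.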

[6] = NCI Yeast Anticancer Drug Screen. Data for the mlh1 rad18 strain (AID 175); conditions: S. cerevisiae mlh1 rad18 strain growth inhibition; at 50.0 µM; stronger effect = higher value
In short: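 Yeast w/ defined DNA-repair lesions; compound exposure; growth vs vehicle controls → % inhibition.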

Row | Structure (SMILES) | growth inhibition [1] | growth inhibition [2] | growth inhibition [3] | growth inhibition [4] | growth inhibition [5] | growth inhibition [6]
1 | COC(=O)c1ccc(NC(=O)CCl)cc1 | 44.8% | 37% | 50% | 49% | 32.7% | 45.5%
2 | N#CCc1ccc([N+](=O)[O-])cc1 | -14.2% | 8.3% | -13.5% | -2.1% | 15.2% | -6.3%
3 | CN(C)c1ccc2nc3ccc(=N)cc-3sc2c1 | 4.55% | -19.1% | 18.6% | 7.45% | -15.2% | 22.4%
4 | COc1cc2nc3cc([N+](=O)[O-])ccc3c(Cl)c2cc1OC | -14.8% | -20.9% | -19.7% | 4.3% | -14.2% | 7.6%
5 | CCOC(=O)C1=C(Nc2ccc(Br)cc2)C(=O)N(CC)C1 | 12.7% | 1.2% | 33% | 14.9% | 42.7% | 19.1%
6 | COCCOC(=O)c1ccc(C(C)C)cc1 | 8.8% | 0.35% | 0.2% | -9.35% | 2.75% | -0.45%
7 | CCCCCCCCCCC1CO1 (centres undefined) | 4.95% | -4.15% | -7% | -23.1% | -13.9% | -8.05%
8 | Cc1cc(Cc2cc(C)c(N)cc2N)c(N)cc1N | -1.6% | -49.4% | -23.9% | 15.2% | -2.25% | 15.9%
9 | CCCCCC(C)(CC(=O)O)CC(=O)O | -18.6% | -15.3% | -21.4% | -27.8% | 0.7% | -15.4%
10 | CC(=O)Nc1ccc(NC(C)=O)c2c1C(=O)c1ccccc1C2=O | 5.55% | -24.1% | -10.3% | 2.15% | -19.3% | 23.9%
11 | CC(=O)c1sc2c(c1OC(=O)c1ccc(Cl)cc1Cl)c(=O)n(-c1ccccc1)c(=S)n2-c1ccccc1 | -3.95% | -23.3% | -19.4% | -5.65% | -6.55% | -3.85%
12 | O=C(/C(=N/O)c1ccccc1)c1ccccc1 | 7.4% | -21.6% | 1.35% | -25.5% | 4.85% | 12.2%
13 | O=[N+]([O-])c1cccc2nsnc12 | 63.5% | 30.6% | 53.8% | 16.6% | -8.15% | 43.6%
14 | O=[N+]([O-])c1ccc(Cl)c(S(=O)(=O)O)c1 | 36.4% | 21.3% | 21.2% | -18.9% | 10.8% | 35.5%
15 | CNC(=S)NC(C)(C)C | -14% | -17.3% | -20.6% | -29.2% | -18.8% | -20%
16 | CCOC(=O)C1OC1c1ccccc1 (centres undefined) | 24.5% | -6.45% | -2.3% | -4.5% | -3.9% | 22.9%
17 | CC(=O)/C(Cc1ccccc1)=N/O | 10.7% | 4.55% | 15.8% | -4% | -2.1% | 2.15%

Row | Structure (SMILES) | growth inhibition [1] | growth inhibition [2] | growth inhibition [3] | growth inhibition [4] | growth inhibition [5] | growth inhibition [6]
18 | Oc1ccc(O)cc1 | 20.6% | 15% | -0.45% | -22.6% | -0.85% | 40.3%
19 | CC(C)(N)COS(=O)(=O)O | -14.6% | -14.1% | -7.95% | -6.9% | 9.25% | -14.1%
20 | CCOC(=O)C(C#N)Cc1ccccc1 (centres undefined) | -0.85% | -2.15% | -3.85% | -14.2% | -1.6% | -3.35%
21 | Cc1ncc(C#N)c(N)n1 | -24.9% | -18% | 12.9% | -7.1% | -3.05% | -5.4%
22 | O=C1OC[C@H]2[C@H](c3ccc(O)c(O)c3)c3cc(O)c(O)cc3C[C@H]12 | 24.9% | -2.45% | 23.9% | 15.8% | 23.7% | 10.9%
23 | CCN=c1cc2sc3cc(NCC)c(C)cc3nc-2cc1C | -22.1% | -35.8% | -16.4% | -14.4% | -15.4% | -22.6%
24 | Nc1nc(N)c(N=Nc2ccc(C(=O)O)cc2)c(N)n1 | -3.65% | 7.35% | 3% | 19.6% | 19% | 22.4%
25 | NC(=O)N/N=C\c1ccco1 | 26.1% | -9.8% | -13.3% | -11.4% | -14.3% | 13.1%
26 | COc1ccccc1NC(=O)C1=C(C)NC(C)=C(C(=O)Nc2ccccc2OC)C1c1cccc([N+](=O)[O-])c1 | -3.3% | 23.2% | -8.05% | -3.9% | 20.4% | 11.3%
27 | O=C(O)C(O)c1ccccc1 (centres undefined) | 20.2% | -7.65% | -5.7% | -48% | 11.3% | 10.7%
28 | COc1cccc(Sc2ccc([N+](=O)[O-])c3no[n+]([O-])c23)c1 | 81.5% (active) | 91.7% (active) | 90.2% (active) | 83.3% (active) | 88.4% (active) | 83.5% (active)
29 | O=C1C=C(Nc2ccc([N+](=O)[O-])cc2)c2ccccc2C1=O | 18.4% | -10.9% | -1.3% | 4.65% | -12.9% | -8.8%
30 | C[C@@H](c1ccccc1)[C@@H](C(=O)O)c1ccccc1 | 8.3% | 5.4% | 8.3% | -38.6% | -5.65% | 29.7%
31 | Nc1nc(OCc2ccccc2)c2[nH]cnc2n1 | -15.3% | -0.15% | -48.1% | -29.2% | -30.9% | -42.5%
32 | O=[N+]([O-])c1ccccc1N=Nc1ccc(O)cc1O | 35.4% | 21.1% | 31.9% | -23.4% | 10.7% | 39.2%
33 | C/C=C/CC(C)C(O)C1C(=O)NC(CC)C(=O)N(C)CC(=O)N(C)C(CC(C)C)C(=O)NC(C(C)C)C(=O)N(C)C(CC(C)C)C(=O)NC(C)C(=O)NC(C)C(=O)N(C)C(CC(C)C)C(=O)N(C)C(CC(C)C)C(=O)N(C)C(C(C)C)C(=O)N1C (centres undefined) | 17.3% | 8.3% | -5.45% | 25.6% | 22.7% | 18.1%
34 | CCCCC(O)c1ccccc1 (centres undefined) | -16.6% | -4.15% | -24.7% | -21.8% | -12.9% | 6.8%
